Measured values from PubChem BioAssay (NCI).
Compounds without any hit were thinned out: in the full panel of roughly 83,000, 20% have a hit.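 Cell lines were cultured in 96-well plates, exposed to a single compound concentration, and assessed for percent growth 48 hours later.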 Unmarked numbers belong to inactive results. Rule for the calls: active = growth percent below 10; inactive = the rest.

system: ACHN renal; assay: NCI-60 one-dose screen, 48 h (100 = growth as untreated, 0 = no growth, -100 = all killed); details: 10 µM

Question: How did the growth turn out when `COc1ccc(C(O)c2ccccc2)cc1` (stereo unspecified) was run?
Answer: 106%

Question: For `CC1CC(O)C2C3(C)CCCC2(COC3=O)C12CCC1(CCOC1=O)O2` (stereo unspecified), which growth is on record?
Answer: 108%

Question: With `c1ccc2c(c1)Sc1ccccc1S2` as the molecule, how does the growth read?
Answer: 109%

Question: `Cc1ncc(C#N)c(N)n1` was tested. Which growth did it give?
Answer: 121%

Question: How did the growth turn out when `CC(=O)Nc1cccc(Cl)c1C` was run?
Answer: 106%

Question: `NCCCN` was tested. Which growth did it give?
Answer: 103%

Question: For `CCCC(C)OCC(=O)O` (stereo unspecified), which growth is on record?
Answer: 102%

Question: With `C#CC(C(C)C)N(CCO)CCCC` (stereo unspecified) as the molecule, how does the growth read?
Answer: 100%

Question: With `O=C(O)/C=C/c1ccc2c(c1)CCC2` as the molecule, how does the growth read?
Answer: 107%

Question: With `CC1(C(=O)O)NC(C(=O)O)Cc2c1[nH]c1ccccc21` (stereo unspecified) as the molecule, how does the growth read?
Answer: 102%

Question: `COc1cc(C2c3cc4c(cc3C3OC(=O)C2C3CO)OCO4)cc(OC)c1OC` (stereo unspecified) was tested. Which growth did it give?
Answer: 24.9%

Question: Which growth does the source give for `O=[N+]([O-])c1ccc(/C=C/C=C/c2ccccc2)c(Cl)c1` here?
Answer: 100%

Question: `COc1ccc(-c2cc3c(nn2)-c2ccccc2C3=O)cc1` was tested. Which growth did it give?
Answer: 73.5%

Question: How did the growth turn out when `COc1cccc(/C=N/NC(=S)NC2CC3CCC2C3)c1O` (stereo unspecified) was run?
Answer: 32.1%

Question: For `CCN(CC)CCCC(C)Nc1ccnc(/C=C/c2ccc(Cl)cc2)c1` (stereo unspecified), which growth is on record?
Answer: 35.2%

Question: `CC(=O)C1CCCCC1` was tested. Which growth did it give?
Answer: 97.3%

Question: For `CC(=O)OCCO`, which growth is on record?
Answer: 105%

Question: With `O=C(/C=C/C(=O)c1ccccc1)c1ccccc1` as the molecule, how does the growth read?
Answer: 90.1%

Question: Which growth does the source give for `CC(=O)OCC1OC(OC2=C(CC=C(C)C)C(=O)c3ccccc3C2=O)C(OC(C)=O)C(OC(C)=O)C1OC(C)=O` (stereo unspecified) here?
Answer: 12.8%

Question: Which growth does the source give for `O=C(/C(=N/O)c1ccccc1)c1ccccc1` here?
Answer: 106%

Question: How did the growth turn out when `c1ccc(/C(=N\N=C(/c2ccccc2)c2cccs2)c2cccs2)cc1` was run?
Answer: 89.8%

Question: How did the growth turn out when `CC(C)=NNC(N)=S` was run?
Answer: 88.3%

Question: With `CCn1c(=O)n(C)c2c(=O)n(C)c(=O)n(C)c21` as the molecule, how does the growth read?
Answer: 105%

Question: Which growth does the source give for `Cc1cccc(CO)c1` here?
Answer: 111%

Question: Which growth does the source give for `O=C(O)c1cccc([N+](=O)[O-])c1` here?
Answer: 114%

Question: With `O=C(O)COCC(=O)O` as the molecule, how does the growth read?
Answer: 103%

Question: How did the growth turn out when `O/N=C/c1ccc(O)cc1O` was run?
Answer: 95.9%

Question: For `CCOC(=O)C(O)C(O)C(=O)OCC` (stereo unspecified), which growth is on record?
Answer: 109%

Question: With `O=C(O)CCCC(=O)O` as the molecule, how does the growth read?
Answer: 103%

Question: With `C=C[Si](OC(C)=O)(OC(C)=O)OC(C)=O` as the molecule, how does the growth read?
Answer: 97.3%

Question: Which growth does the source give for `Clc1ccc(-c2nnc(-c3cccc4ccccc34)o2)cc1` here?
Answer: 90%

Question: For `O=C1C=C(Nc2ccc([N+](=O)[O-])cc2)c2ccccc2C1=O`, which growth is on record?
Answer: 45.8%

Question: How did the growth turn out when `CCN1C(=O)/C(=C/C=C/N(C)c2ccccc2)SC1=S` was run?
Answer: 75.7%

Question: With `CC(=O)Cc1ccc(-c2ccccc2)cc1` as the molecule, how does the growth read?
Answer: 108%

Question: How did the growth turn out when `O=P(O)(O)OCC(O)CO` (stereo unspecified) was run?
Answer: 101%

Question: For `Cc1ccc(C(O)C2CC2)cc1` (stereo unspecified), which growth is on record?
Answer: 104%

Question: `c1cc[n+](C2c3ccccc3C([n+]3ccccc3)c3ccccc32)cc1` (stereo unspecified) was tested. Which growth did it give?
Answer: 91.8%

Question: How did the growth turn out when `O=S(=O)(Cc1ccccc1)c1ccccc1` was run?
Answer: 111%

system: CAKI-1 renal; assay: as above; details: 10 µM

Question: Which growth does the source give for `COc1ccc(C(O)c2ccccc2)cc1` (stereo unspecified) here?
Answer: 100%

Question: With `CC1CC(O)C2C3(C)CCCC2(COC3=O)C12CCC1(CCOC1=O)O2` (stereo unspecified) as the molecule, how does the growth read?
Answer: 94.7%

Question: `c1ccc2c(c1)Sc1ccccc1S2` was tested. Which growth did it give?
Answer: 103%

Question: Which growth does the source give for `Cc1ncc(C#N)c(N)n1` here?
Answer: 92.9%

Question: Which growth does the source give for `CC(=O)Nc1cccc(Cl)c1C` here?
Answer: 97.7%

Question: For `NCCCN`, which growth is on record?
Answer: 98.3%

Question: `CCCC(C)OCC(=O)O` (stereo unspecified) was tested. Which growth did it give?
Answer: 97.5%

Question: `C#CC(C(C)C)N(CCO)CCCC` (stereo unspecified) was tested. Which growth did it give?
Answer: 102%

Question: Which growth does the source give for `O=C(O)/C=C/c1ccc2c(c1)CCC2` here?
Answer: 94.5%

Question: For `CC1(C(=O)O)NC(C(=O)O)Cc2c1[nH]c1ccccc21` (stereo unspecified), which growth is on record?
Answer: 96.5%

Question: Which growth does the source give for `COc1cc(C2c3cc4c(cc3C3OC(=O)C2C3CO)OCO4)cc(OC)c1OC` (stereo unspecified) here?
Answer: 37.4%

Question: Which growth does the source give for `O=[N+]([O-])c1ccc(/C=C/C=C/c2ccccc2)c(Cl)c1` here?
Answer: 95%

Question: `COc1ccc(-c2cc3c(nn2)-c2ccccc2C3=O)cc1` was tested. Which growth did it give?
Answer: 28.9%

Question: For `COc1cccc(/C=N/NC(=S)NC2CC3CCC2C3)c1O` (stereo unspecified), which growth is on record?
Answer: 38.2%

Question: For `CCN(CC)CCCC(C)Nc1ccnc(/C=C/c2ccc(Cl)cc2)c1` (stereo unspecified), which growth is on record?
Answer: 18.1%

Question: For `CC(=O)C1CCCCC1`, which growth is on record?
Answer: 90.8%

Question: Which growth does the source give for `CC(=O)OCCO` here?
Answer: 104%

Question: `O=C(/C=C/C(=O)c1ccccc1)c1ccccc1` was tested. Which growth did it give?
Answer: 94.9%

Question: For `CC(=O)OCC1OC(OC2=C(CC=C(C)C)C(=O)c3ccccc3C2=O)C(OC(C)=O)C(OC(C)=O)C1OC(C)=O` (stereo unspecified), which growth is on record?
Answer: 68.5%

Question: With `O=C(/C(=N/O)c1ccccc1)c1ccccc1` as the molecule, how does the growth read?
Answer: 100%

Question: Which growth does the source give for `c1ccc(/C(=N\N=C(/c2ccccc2)c2cccs2)c2cccs2)cc1` here?
Answer: 89.9%

Question: How did the growth turn out when `CC(C)=NNC(N)=S` was run?
Answer: 83.3%

Question: How did the growth turn out when `CCn1c(=O)n(C)c2c(=O)n(C)c(=O)n(C)c21` was run?
Answer: 98.3%

Question: Which growth does the source give for `Cc1cccc(CO)c1` here?
Answer: 100%

Question: How did the growth turn out when `O=C(O)c1cccc([N+](=O)[O-])c1` was run?
Answer: 100%

Question: With `O=C(O)COCC(=O)O` as the molecule, how does the growth read?
Answer: 97.5%

Question: How did the growth turn out when `O/N=C/c1ccc(O)cc1O` was run?
Answer: 101%

Question: Which growth does the source give for `CCOC(=O)C(O)C(O)C(=O)OCC` (stereo unspecified) here?
Answer: 101%

Question: With `O=C(O)CCCC(=O)O` as the molecule, how does the growth read?
Answer: 105%

Question: How did the growth turn out when `C=C[Si](OC(C)=O)(OC(C)=O)OC(C)=O` was run?
Answer: 96.4%

Question: With `Clc1ccc(-c2nnc(-c3cccc4ccccc34)o2)cc1` as the molecule, how does the growth read?
Answer: 81.6%

Question: `O=C1C=C(Nc2ccc([N+](=O)[O-])cc2)c2ccccc2C1=O` was tested. Which growth did it give?
Answer: 67.9%

Question: `CCN1C(=O)/C(=C/C=C/N(C)c2ccccc2)SC1=S` was tested. Which growth did it give?
Answer: 91.6%

Question: `CC(=O)Cc1ccc(-c2ccccc2)cc1` was tested. Which growth did it give?
Answer: 104%

Question: How did the growth turn out when `O=P(O)(O)OCC(O)CO` (stereo unspecified) was run?
Answer: 104%

Question: With `Cc1ccc(C(O)C2CC2)cc1` (stereo unspecified) as the molecule, how does the growth read?
Answer: 91.9%

Question: With `c1cc[n+](C2c3ccccc3C([n+]3ccccc3)c3ccccc32)cc1` (stereo unspecified) as the molecule, how does the growth read?
Answer: 87.3%

Question: How did the growth turn out when `O=S(=O)(Cc1ccccc1)c1ccccc1` was run?
Answer: 107%
